According to PubChem BioAssay AID1851 (National Center for Advancing Translational Sciences (NCATS), 2009):
Where “and” joins values, the source holds several entries; their conditions need not be identical. Equal values may be shown once. Hit rate of the full screen: of about 16,000 compounds, about 4,000 (25%) were called active. Not shown: some 26% with an inconclusive outcome. The list is a sample of the results. A number with no mark means an inactive call. The call rests on the fitted dose curve; in most records, active means well fitted curve in the direction sought with a large enough effect; inconclusive means small, poorly fitted or top-dose-only effect, or effect the other way; inactive means no such curve, though single readings can be large or run the other way.

target: Cytochrome P450 2C9 (Homo sapiens) (UniProt P11712); experiment: Cytochrome panel assay with activity outcomes; settings: recombinant CYP, pro-luciferin dealkylation, luminescence, p450-cyp2c9; series mostly up to 57.1 µM
On the % scale 0 is the no-effect control and ±100 the full control effect.

Chain of Cytochrome P450 2C9 (Homo sapiens) (P11712 whole entry, looked up): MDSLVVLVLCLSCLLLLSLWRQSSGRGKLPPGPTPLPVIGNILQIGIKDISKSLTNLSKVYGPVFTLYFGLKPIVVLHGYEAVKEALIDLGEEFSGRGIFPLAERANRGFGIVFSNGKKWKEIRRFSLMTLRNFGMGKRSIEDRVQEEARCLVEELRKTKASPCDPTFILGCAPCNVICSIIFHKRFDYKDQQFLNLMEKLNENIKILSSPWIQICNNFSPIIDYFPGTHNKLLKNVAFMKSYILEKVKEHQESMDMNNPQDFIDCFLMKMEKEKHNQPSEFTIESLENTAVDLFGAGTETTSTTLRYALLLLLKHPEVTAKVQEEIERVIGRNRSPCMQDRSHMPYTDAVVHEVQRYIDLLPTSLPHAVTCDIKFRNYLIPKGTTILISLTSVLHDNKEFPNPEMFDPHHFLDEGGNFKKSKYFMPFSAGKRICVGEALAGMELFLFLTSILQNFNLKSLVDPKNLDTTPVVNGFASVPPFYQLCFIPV

Compound	activity, negative = inhibition	AC50
C[C@]12N[C@@H](Cc3ccccc31)c1ccccc12	inactive	
COC(=O)NC/C=C\c1nc(CC/C=C\C(=O)O[C@H]2C[C@H]3CC(=O)O[C@@H](/C=C\CC(C)C)C[C@@H]4CC[C@H](C)[C@H](C[C@@H](OC)C[C@H](C2)O3)O4)co1	-4% [at 11.4 µM]	
CN1[C@@H](C[C@@H](O)c2ccccc2)CCC[C@@H]1C[C@H](O)c1ccccc1	-7.42% [at 25.6 µM]	
CSCC[C@@H](N)P(C)(=O)O	21.1% [at 11.4 µM]	
CCCCCCCCC(=O)NCc1ccc(O)c(OC)c1		3.16 µM (active)
c1ccc2nc(N3CCNCC3)ccc2c1	inactive	
CCOCCN1CCC(OC(C)=O)C(C)C1 (centres undefined)	inactive	
CC[C@]1(C2=NCCN2)Cc2ccccc2O1	inactive	
C[Se]C[C@@H](N)C(=O)O	inactive	
O=C1CC[C@]2(O)[C@H]3Cc4ccc(O)c5c4[C@@]2(CCN3CC2CC2)[C@@H]1O5	inactive	
C[C@H](CN(C)C)C(C#N)(c1ccccc1)c1ccccc1	-0.348% [at 11.4 µM]	
O=c1c2ccccc2c2ccccc2c(=O)n1-c1cc2c3ccccc3ccc2c2ccccc12		0.316 µM (active)
CC(C)C[C@H](NC(=O)N1CCCCCC1)C(=O)N[C@H](Cc1cn(C)c2ccccc12)C(=O)N[C@H](Cc1ccccn1)C(=O)O		6.31 µM (active)
COc1ccc2c3c1O[C@@H]1C(=O)CC[C@@]4(O)[C@@H](C2)N(CC2CC2)CC[C@]314	inactive	
C[C@@]12CC[C@H]3[C@@H](CCC4=CC(=O)CC[C@]43C)[C@H]1CC[C@H]2C(=O)CO	inactive	
CS(=N)(=O)CC[C@@H](N)C(=O)O (some centres undefined)	inactive	
CCN1C[C@]2(C)CC[C@@H](O)[C@]34[C@@H]5CC6[C@@H](OC)C[C@@](O)([C@H]5[C@@H]6O)[C@@H](C[C@@H]23)[C@H]14	inactive	
c1cncc([C@@H]2CCCCN2)c1	inactive	
CCC1(C)CC(=O)NC(=O)C1	-12.8% [at 25.6 µM]	
CC(C)[C@@]1(NC(=O)[C@@H]2C[C@H]3c4cccc5[nH]cc(c45)C[C@@H]3N(C)C2)O[C@@]2(O)[C@H]3CCCN3C(=O)[C@H](Cc3ccccc3)N2C1=O		2.51 µM (active) and 6.31 µM (active)
CCCN1CCO[C@@H]2c3cc(O)ccc3OC[C@@H]21	inactive	

Compound	activity, negative = inhibition	AC50
CN(N=O)C(=O)N[C@H]1C(O)OC(CO)[C@@H](O)[C@H]1O (some centres undefined)	inactive	
C[C@H](N)Cc1c[nH]c2ccc(OCc3cccs3)cc12	inactive	
CCCCC1(CCCC)C(=O)NC(=Nc2cccc(C)c2)NC1=O		5.01 µM (active)
O=C1C=CC(=O)c2c1ccc1c2ccc2ccccc21		1.26 µM (active)
NS(=O)(=O)c1ccc(-c2ccc([As](=O)(O)O)cc2)cc1	14.8% [at 11.4 µM]	
Clc1ccc(C2=CCC[C@H]3CC[C@@H]2N3)cn1	inactive	
CC(O)(CS(=O)(=O)c1cccc(C(F)(F)F)c1)C(=O)Nc1ccc(C(F)(F)F)cc1 (centres undefined)		11.2 µM (active)
C=C[C@H]1CN2CC[C@@H]1C[C@H]2[C@@H](O)c1ccnc2ccccc12	inactive	
c1cncc(CNCCN2CCNCC2)c1	-12% [at 11.4 µM]	
NC[C@@H](O)CSP(=O)(O)O	10.5% [at 11.4 µM]	
CN1C2CCC1CC(OC(=O)c1ccc(Cl)cc1)C2 (centres undefined)	inactive	
c1cc2cc(c1)C[n+]1ccc(c3ccccc31)NCc1ccc(cc1)CNc1cc[n+](c3ccccc13)C2		2.51 µM (active)
C[N+]1(C)[C@@H]2CC[C@H]1CC(OC(=O)[C@@H](CO)c1ccccc1)C2 (some centres undefined)	inactive	
CN1C(=O)C(=Cc2ccc(N3CCCCCC3)o2)C(=O)N(C)C1=S		7.94 µM (active)
CC(=O)O[C@H]1C[C@@H](O[C@@H]2[C@H](C)O[C@H](O[C@@H]3[C@H](C)O[C@H](O[C@@H]4CC[C@@]5(C)[C@@H](CC[C@]6(C)[C@]5(C)C[C@H](O)[C@]5(C)[C@@H](C7=CC(=O)OC7)CC[C@@]56O)C4)C[C@@H]3O)C[C@@H]2O)O[C@@H](C)[C@H]1O[C@H]1O[C@@H](CO)[C@@H](O)[C@@H](O)[C@@H]1O	inactive	
Cn1ccnc1	inactive	
N[C@H](CCCCCP(=O)(O)O)C(=O)O	inactive	
CC1=NN(c2ccccc2)C(=O)[C@@H]1N=Nc1ccc([As](=O)(O)O)c(O)c1		3.16 µM (active)
N#CC(C#N)=Cc1ccc(O)c(O)c1		7.94 µM (active)
COc1cc(C(=O)OC2C[C@H]3CC[C@@H](C2)N3C)ccc1O (some centres undefined)	inactive	
c1ccc2c(N3CCNCC3)cccc2c1	inactive	

Compound	activity, negative = inhibition	AC50
CCC1=C(C[C@H]2NCCc3ccccc32)C[C@@H]2c3cc(OC)c(OC)cc3CCN2C1	-10.7% [at 11.4 µM]	
CN1C(=O)CCS(=O)(=O)[C@H]1c1ccc(Cl)cc1	inactive	
C[C@]12CC[C@H](O)C[C@@H]1CC[C@H]1[C@H]2CC[C@]2(C)C(=O)CC[C@@H]12	inactive	
O=C1NC(=O)N(CCNc2ncc(C(F)(F)F)cc2Cl)C(=O)C1/C=N/OCc1c(F)cccc1Cl (centres undefined)		0.794 µM (active)
CC(C)CCC[C@@H](C)[C@@H]1CC[C@@H]2[C@H]3CC[C@H]4C[C@@H](N)CC[C@@]4(C)[C@@H]3CC[C@]21C	4.77% [at 11.4 µM]	
O[C@H](CN1CC1)[C@@H](O)CN1CC1	4% [at 11.4 µM]	
CC[C@H]1CN2CC[C@@H]1C[C@H]2[C@@H](O)c1ccnc2ccc(OC)cc12	inactive	
Clc1ccc(C(c2ccc(Cl)cc2)n2cc[n+](C[C@@H](OCc3ccc(Cl)cc3Cl)c3ccc(Cl)cc3Cl)c2)cc1		31.6 µM (active)
CNCCc1cnc[nH]1	inactive	
c1cnc(N2CCC3(CCNCC3)CC2)nc1	inactive	
CC(=O)NCCc1c[nH]c2ccccc12	inactive	
CN1CCc2cc(O)cc3c2[C@H]1Cc1ccc(O)c(O)c1-3	inactive	
COc1cc(C=C(C#N)C#N)cc(O)c1O		2.51 µM (active)
CNC(=O)OCC[N+](C)(C)C	inactive	
C[N+]1(C)C2CC[C@H]1CC(OC(=O)[C@@H](CO)c1ccccc1)C2 (some centres undefined)	8.36% [at 11.4 µM]	
CCOc1ccc2c(c1)C(C)=CC(C)(C)N2		2 µM (active)
C(#CCN1CCCC1)CN1CCCC1	7.11% [at 25.6 µM]	
CCOP(=O)(OCC)C(NC(C)=O)C(Cl)(Cl)Cl (centres undefined)	inactive	
C[C@H]1CN(C2CCC(C#N)(c3ccc(F)cc3)CC2)CC[C@@]1(C(=O)O)c1ccccc1 (some centres undefined)	inactive	
NS(=O)(=O)c1cc([C@@]2(O)NC(=O)c3ccccc32)ccc1Cl	inactive	
COc1ccccc1CC1C(=O)C2CCN1CC2 (centres undefined)	inactive	

Compound	activity, negative = inhibition	AC50
C[C@H](NC(C)(C)C)C(=O)c1cccc(Cl)c1	inactive	
O=C(Nc1ccccc1)N1CCC2(CC1)CCN(C(=O)Oc1ccccc1)CC2	inactive	
C=CCN1CCC2(C)c3cc(O)ccc3C[C@H]1[C@H]2C	inactive	
COc1cc(CNC(=O)CCCC/C=C\C(C)C)ccc1O		1.26 µM (active)
O=[N+]([O-])O[C@H]1CO[C@H]2[C@H]1OC[C@@H]2O[N+](=O)[O-]	inactive	
C[C@]12CC[C@H]3c4ccc(O)cc4CC[C@@H]3[C@H]1CC[C@@H]2OC(=O)CCc1ccccc1	-8.07% [at 11.4 µM]	
c1ccc2c(c1)[I+]c1ccccc1-2		1 µM (active) and 100 nM (active)
O=c1oc(Cl)c(Cl)c2ccccc12		15.8 µM (active)
COc1ccc(C(=O)OC2C[C@H]3CC[C@@H](C2)N3C)cc1OC (some centres undefined)	inactive	
Nc1nc(N)c(N=Nc2ccc([As](=O)(O)O)c(O)c2)c(N)n1	-7.93% [at 11.4 µM]	
C[C@H](CC(C#N)(c1ccccc1)c1ccccc1)N1CCCCC1	6.88% [at 11.4 µM]	
CC(C)N[C@@H](C)Cc1ccc(I)cc1	inactive	
Clc1cccc(N2CCNCC2)c1	inactive	
O=c1[nH]c2ccccc2n1C1CCN(CCCC(c2ccc(F)cc2)c2ccc(F)cc2)CC1	inactive	
C=C(C)[C@H]1CC[C@]2(CO)CC[C@]3(C)[C@@H](CC[C@H]4[C@@]5(C)CC[C@@H](O)C(C)(C)[C@@H]5CC[C@@]43C)[C@H]12	-0.565% [at 25.6 µM]	
Clc1ccc([C@@H](OCCN2CCCCC2)c2ccccc2)cc1	inactive	
Cc1ccccc1-c1cncnc1NCCc1cnc[nH]1		1 µM (active)
O=c1[nH]c(=O)n(CCC2=CCCCC2)c(O)c1C=Nc1cccc(F)c1	inactive	
CC(C)[C@@]1(NC(=O)[C@@H]2C[C@H]3c4cccc5[nH]cc(c45)C[C@@H]3N(C)C2)O[C@]2(O)[C@H]3CCCN3C(=O)[C@H](Cc3ccccc3)N2C1=O		2.51 µM (active)
CCc1ccc(CCN2CCCCC2)nc1	-14.9% [at 11.4 µM]	
CC(C)N(CC[C@@](C(N)=O)(c1ccccc1)c1ccccn1)C(C)C	inactive	
